Screening data deposited in PubChem by several laboratories.
Rows were chosen to be rich in hits. Some 3.7% of all compounds tested hit in one or more screens of this group.
Bead autofluor = compound fluorescence in toxin protease inhibitor counterscreen. 360,000 compounds, 3.1% hits. fluorescence intensity (no concentration beside the values). compound autofluorescence counterscreen, microsphere flow cytometry; stronger effect = higher value. AID 624483; in the data active means fluorescence intensity above about 16000; inconclusive means no clear call, values can overlap the other calls
Anthrax LF prot = inhibitors of Bacillus anthracis lethal factor protease; P15917; multiplex microsphere protease cleavage assay, LF; inhibition, % at 10 µM; 360,000 compounds, 0.12% hits
BoNT F protease = inhibitors of Botulinum neurotoxin F light chain protease; Multiplex microsphere protease cleavage assay, flow cytometry; inhibition, % at 10 µM; 360,000 compounds, 0.22% hits; in the data active means inhibition above about 35%, passing the limit was not always enough; inconclusive means no clear call, values can overlap the other calls
MazF activator = increases E. coli MazEF RNase cleavage of RNA. P0AE70. FAM/BHQ RNA-DNA oligo cleavage fluorescence, 5 h. activation, % at 20 µM. 350,000 compounds, 0.32% hits; in the data active means activation above about 50%
Target sequence (P0AE70 whole entry, looked up): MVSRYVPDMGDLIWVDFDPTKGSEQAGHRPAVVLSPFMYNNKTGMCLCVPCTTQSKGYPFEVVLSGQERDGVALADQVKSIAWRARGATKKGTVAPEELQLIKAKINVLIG
BoNT-A LC inh2 = inhibitors of Botulinum neurotoxin A light chain protease; inhibition, % at 10 µM; AID 588499; 360,000 compounds, 0.17% hits; multiplex microsphere protease substrate cleavage, flow cytometry
Of the large screens only hits and unclear results are named; the others gave an inactive call. Unless noted, no stated cut-off is given here; in the data, active means inhibition above about 30%; inconclusive means no clear call, values can overlap the other calls; inactive means below that.

COc1cccc(NC(=O)N2CCN(C(=O)C(Cc3ccc(OC)c(OC)c3)NC(C)=O)CC2)c1 (centres undefined)	Bead autofluor 18405, BoNT-A LC inh2 inconclusive
CC(C)(C)c1ccc(C(=O)N2CCC2(C)C(=O)NS(=O)(=O)c2ccccc2Cl)cc1 (centres undefined)	none (no result: MazF activator)
CCCCCN(C(=O)CCC(=O)OCc1ccc(Cl)cc1Cl)c1c(N)n(CCCC)c(=O)[nH]c1=O	none
NC(=O)c1ccc(NCC2CCCO2)c([N+](=O)[O-])c1 (centres undefined)	none
CCCCNC(=O)c1sc2ncnc(N3CCc4ccccc4C3)c2c1C	none
Cc1cccc(Cn2ccc(NC(=O)c3ccc4c(c3)OCO4)n2)c1	none
COC(=O)c1ccccc1NC(=O)C1CC(c2ccc(F)cc2)=NO1 (centres undefined)	Bead autofluor 16511
CCSc1nnc(-c2cccnc2)n1-c1ccc(Cl)c(C)c1	Bead autofluor 17981
O=C(NCc1cccs1)C1CCN(c2nc3ccccc3o2)CC1	none
C=CCNC(=O)CCNS(=O)(=O)c1ccc(Br)cc1	Bead autofluor 22875
O=C(Nc1nc2ccccc2s1)C1CCCN1S(=O)(=O)c1ccc(Cl)cc1 (centres undefined)	Bead autofluor 22849, BoNT-A LC inh2 inconclusive
CCCCOc1cccc(C2/C(=C(/O)c3ccc4c(c3)CC(C)O4)C(=O)C(=O)N2CCN2CCOCC2)c1 (centres undefined)	Bead autofluor inconclusive, Anthrax LF prot inconclusive, BoNT F protease inconclusive, BoNT-A LC inh2 inconclusive
CCOCc1nnc(NC(=O)CSCc2ccccc2)s1	Bead autofluor 20554, BoNT-A LC inh2 inconclusive
Cc1ccccc1Cc1c(C)nc2c(C(=O)NCc3ccc4c(c3)OCO4)cnn2c1C	Bead autofluor 16548
O=C1C=C(c2ccccc2Oc2ccccc2)C[C@@H](c2ccc(F)cc2)C1	none
COc1cccc(C2NC(=O)NC(C)=C2C(=O)Nc2cc(OC)ccc2OC)c1 (centres undefined)	Bead autofluor 17900
CSc1cccc(NC(=O)CSc2nnc(C)s2)c1	Bead autofluor 16404
COc1cc(CNC(C)C23CC4CC(CC(C4)C2)C3)ccc1OCC(=O)NC(C)(C)C (centres undefined)	none
Cn1cnnc1SCC(=O)Nc1ccccc1	none
CCN(CC)c1ccc2nc3ccc(N)cc3[n+](-c3ccccc3)c2c1	BoNT-A LC inh2 34
COc1cc(C2CC(=O)N(CC(=O)NCC3CCCO3)c3ccccc3S2)cc(OC)c1OC (centres undefined)	none
C=CCNc1nc(N(c2ccccc2)c2ccccc2)nc(-n2ccnc2)n1	Bead autofluor 20613
CC1CC(=O)NN=C1c1ccc(N(C)C)c([N+](=O)[O-])c1 (centres undefined)	Bead autofluor 18577
O=S(=O)(c1ccc(Br)s1)n1cccn1	Bead autofluor 20761, BoNT-A LC inh2 inconclusive
CCNC(=O)C1CN(S(=O)(=O)c2ccccc2)CCN1S(=O)(=O)c1ccccc1 (centres undefined)	none
O=C(c1cnc(-c2ccccc2)s1)c1ccc(Cl)cc1Cl	Bead autofluor 22951, BoNT-A LC inh2 inconclusive
Cc1ccc(S(=O)(=O)N2CCC[C@H]2C(=O)Nc2ccccc2C)cc1	none
COC(=O)c1ccc(N/C(C)=C/C(=O)c2ccc(C)o2)cc1	Bead autofluor 16289
CCc1nc2c(OCCn3cccc3)cccn2c1N(C)C(=O)c1ccccc1F	none (no result: MazF activator)
COC(=O)/C(=C(/F)Sc1cc(C)c(O)c(C)c1)C(F)(F)F	Bead autofluor 22354
COc1cc(F)c(C2=CC(=O)C[C@H](c3ccc(Cl)cc3)C2)cc1F	none
O=C(NC1CCCCC1)n1c(=O)oc2ccc(Cl)cc21	Bead autofluor 23566
Cc1cccc(OCCC(=O)NCC(c2ccccc2)N(C)C)c1 (centres undefined)	Bead autofluor 25146
COc1ccccc1N(CC(=O)Nc1ccc2c(c1)OCCO2)S(=O)(=O)c1ccc(C)cc1	none
CCCCS(=O)CC(O)COCC (centres undefined)	none
Cc1ccc(P(=O)(CC(=O)O)c2ccc(C)cc2)cc1	Bead autofluor 24105
O=C1CSc2ccc(C(=O)NCCC3=CCCCC3)cc2N1	Bead autofluor 23017, BoNT-A LC inh2 inconclusive
